Rows were chosen to be rich in hits. Some 28% of all compounds tested hit in one or more screens of this group.
Mac1 fbg enh = enhancers of human CD11b/CD18 binding to fibrinogen. 0.07% of 93,000 active. activation, % at 10 µM. AID 1499. K562 CD11b/CD18 adhesion to fibrinogen, ATPlite luminescence. P05107+P11215;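 active means 10 µM primary screen giving 50% or more activity, confirmed by 40% or more on retest at that dose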
CYP2C9 act = increases human cytochrome P450 2C9 activity; 1.4% of 96,000 active; activation factor at 5 µM; recombinant CYP2C9, luciferin-H conversion, luminescence; hits give high values; factor 1 = untreated enzyme, 0 = blocked; P11712; AID 1024;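 active means activation factor of 2 or more for CYP2C9 at a 5 µM dose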;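 further: 0 = sulfaphenazole-blocked wells and 1 = vehicle-only wells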
Target sequence (P11712 whole entry, looked up): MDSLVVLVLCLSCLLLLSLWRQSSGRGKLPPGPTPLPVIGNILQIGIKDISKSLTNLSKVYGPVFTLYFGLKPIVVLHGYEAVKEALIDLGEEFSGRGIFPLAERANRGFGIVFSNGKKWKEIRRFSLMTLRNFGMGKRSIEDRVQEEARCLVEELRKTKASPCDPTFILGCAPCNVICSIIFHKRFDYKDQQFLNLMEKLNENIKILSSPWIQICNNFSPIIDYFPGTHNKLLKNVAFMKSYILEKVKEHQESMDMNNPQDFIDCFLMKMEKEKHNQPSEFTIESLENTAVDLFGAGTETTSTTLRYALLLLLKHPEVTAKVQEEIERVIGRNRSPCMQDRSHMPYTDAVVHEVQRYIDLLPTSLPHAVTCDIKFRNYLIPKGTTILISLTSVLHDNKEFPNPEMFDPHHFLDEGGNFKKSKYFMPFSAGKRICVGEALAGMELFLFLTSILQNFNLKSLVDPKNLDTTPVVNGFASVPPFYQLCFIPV
Mac1 fbg inh = blocks human CD11b/CD18 adhesion to fibrinogen. P05107+P11215. K562 CD11b/CD18 adhesion to fibrinogen, ATPlite luminescence; Mn2+ added to activate the integrin. inhibition, % at 10 µM. 0.54% of 93,000 active. AID 1497;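 active means primary inhibition of 50% or more at 10 µM, then 40% or more on retest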
CYP2C9 inhib = inhibitors of human CYP2C9; P11712; CYP2C9 Supersomes, luciferin-H conversion, luminescence; inhibition, % at 5 µM; 20% of 96,000 active; AID 777;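 active means blocking of liver enzyme CYP2C9 beyond about 50% at 5 µM, limit read from the data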
CYP2C19 activ = activators of human cytochrome P450 2C19 | activation factor at 5 µM | 96,000 tested, under 10 active | recombinant CYP2C19, luciferin-H EGE luminescence; hits give high values; 0 = fully inhibited enzyme, 1 = untreated enzyme | P33261;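 active means activation factor of at least 2 at 5 µM in the primary screen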;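 further: 0 = wells with 2.5 mM tranylcypromine and 1 = vehicle-only wells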
CYP2C19 inhib = human CYP2C19 inhibition; CYP2C19 Supersomes, luciferin-H EGE luminescence, 30 min; 21% of 96,000 active; AID 778; inhibition, % at 5 µM;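 active means CYP2C19 inhibition above a set limit at 5 µM in the primary screen, cut at about 50% in these data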;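 further: plate controls were negative control wells for no effect and 2.5 mM tranylcypromine positive control for full effect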
Starred values were filed as active, the others as inactive; / = no result given.

SMILES	Mac1 fbg enh	CYP2C9 act	Mac1 fbg inh	CYP2C9 inhib	CYP2C19 activ	CYP2C19 inhib
CC1CCCC(NS(=O)(=O)c2ccc3c(c2)OCCO3)C1C (stereo unspecified)	-3	0.4	16	61*	0	97*
O=C(OCc1ccccc1)C1CCCN1C(=O)c1cccs1 (stereo unspecified)	2	1	6	2	0.3	72*
Cc1cc(C)n(C(=O)c2ccc(C)c(S(=O)(=O)N3CCCCC3)c2)n1	-1	0.1	-30	91*	0.1	91*
COc1ccccc1NC(=O)C1=C(C)N(c2ccccc2)C(=S)NC1c1cccc(C(F)(F)F)c1 (stereo unspecified)	0	0	8	96*	0.1	92*
Nc1nc(-c2ccc(Br)s2)c(Br)s1	-1	0.9	-8	8	1.1	-8
Cc1ccc(S(=O)(=O)N(C)CC(=O)Nc2cccc(C)n2)cc1	2	1.3	-9	-25	0.8	23
COc1cc(OC)nc(NC(=O)CSc2nc3ccccc3o2)n1	2	1.2	-3	-19	0.1	86*
O=S(=O)(c1cccc(S(=O)(=O)N2CCCC2)c1)c1cccc(S(=O)(=O)N2CCCC2)c1	5	0.6	-5	38	0.5	46
O=C(CCNS(=O)(=O)c1cccs1)NCc1cccs1	/	0.8	/	18	0.5	47
COc1cc(-c2nnc(COC(=O)CSc3cc(C)c4ccccc4n3)o2)cc(OC)c1OC	4	0.8	3	15	0.6	36
CCOC(=O)N1CCN(C(=O)C2CCN(S(=O)(=O)c3ccc(C)cc3)CC2)CC1	-1	1.4	-8	-35	0.9	10
CCCn1c2ccccc2c2nnc(SCC(=O)Nc3cc(C)on3)nc21	3	0.7	-18	33	1	4
O=S(=O)(c1ccccc1)N1CCn2c(nc3ccccc32)C1	2	0.8	-1	24	0.3	71*
COc1ccc(Cc2nnn(CC(=O)O)n2)cc1	-2	1.3	-19	-27	1	-2
CN(C(=O)c1cnc(N2CCN(c3ncccn3)CC2)c2ccccc12)c1ccc(Cl)cc1	2	0.3	0	70*	0.1	88*
COc1ccccc1N1CCN(Cc2cccs2)CC1	5	0.6	-7	36	0.1	94*
O=[N+]([O-])c1ccc(/C=N/NC(=S)Nc2ccccc2C(F)(F)F)o1	0	/	3	/	/	/
O=C(CN1CCc2ccccc2C1)NCc1ccco1	-4	0.6	5	35	0.1	93*
Cc1cc([N+](=O)[O-])ccc1NCc1ccc2ccccc2c1	/	0.2	/	77*	0.6	36
COc1ccc2c(c1)c(CC(=O)Nc1ccc(C)cc1)c(C)n2C(=O)c1ccc(Cl)cc1	-3	0.1	5	89*	0.3	69*
COc1ccc(-n2ccnc2SCC(=O)Nc2ccc(OC)cc2OC)cc1	/	0.7	/	27	0.1	92*
O=C(NCCCN1CCCC1=O)c1ccccc1NS(=O)(=O)c1ccc(F)cc1	-1	0.7	3	29	0.6	43
Cc1ccc(CNC(=O)CCS(=O)(=O)c2ccc(Cl)cc2)cc1	-2	/	-9	/	/	/
COc1ccc(Cn2c(CCCO)nc3ccccc32)cc1OC	-3	0.4	-12	59*	0.1	91*
Cc1c(N=Cc2c(O)n(Cc3ccco3)c(=O)c3ccccc23)c(=O)n(-c2ccccc2)n1C	-4	0.2	-17	81*	0.4	56*
SMILES	Mac1 fbg enh	CYP2C9 act	Mac1 fbg inh	CYP2C9 inhib	CYP2C19 activ	CYP2C19 inhib
O=C(CCN1C(=O)c2ccccc2C1=O)Nc1ccc(F)cc1F	-1	1	8	-4	0.6	36
N#CCCn1cnc2c(=S)nc[nH]c21	-1	1.1	-18	-8	1.1	-5
O=C1CC(NCc2ccncc2)C(=O)N1c1ccccc1 (stereo unspecified)	-4	0.1	-32	91*	0.1	94*
CNC(=O)c1ccc(-n2nc(C)cc2-c2ccccc2)cc1	/	0.6	/	37	0.7	33
CCc1ccc(OCc2ccc(C(=O)NCc3ccccn3)o2)cc1	7	0.4	-14	55*	0.3	71*
CCn1c(SCC(=O)Nc2nc(C)cs2)nnc1-c1cccnc1	4	1	-4	3	0.8	23
CC(=O)Nc1ccc(S(=O)(=O)N2CCCN(S(=O)(=O)c3ccc(NC(C)=O)cc3)CC2)cc1	3	0.4	-4	61*	0.7	30
Clc1ccc(Cn2cc(/C=N/n3cnnc3)c3ccccc32)cc1	5	0.6	11	40	0.2	80*
Cc1ccc(-c2nn3c(C)nnc3s2)cc1NC(=O)c1ccc(-c2ccc(Cl)cc2Cl)o1	38	0.9	8	5	0.9	7
Cc1cc(C)c2cc(CN(CC3CCCO3)S(=O)(=O)c3ccc4c(c3)OCCO4)c(=O)[nH]c2c1 (stereo unspecified)	-3	0.3	2	73*	0.6	36
CC1(C)NC(=O)N(CC(=O)Nc2nc(-c3ccc(F)cc3)cs2)C1=O	-3	1.6	-9	-64	1	0
O=C(Nc1ccc(F)c(F)c1)c1ccc(F)c(S(=O)(=O)N2CCOCC2)c1	-2	0.8	5	16	1	0
CS(=O)(=O)N(CC(=O)N1CCN(c2ccccc2)CC1)c1cc(C(F)(F)F)ccc1Cl	-4	2.1*	6	-112	0.7	26
CCOc1cccc(C2c3c(oc4cc(C)c(C)cc4c3=O)C(=O)N2CCCN(C)C)c1 (stereo unspecified)	1	0.5	3	50	1.1	-5
O=[N+]([O-])c1ccccc1Sc1nccn1Cc1ccccc1	18	/	-3	/	/	/
CC(=O)c1cccc(NC(=O)C(OC(=O)/C=C/c2ccc3c(c2)OCO3)c2ccccc2)c1 (stereo unspecified)	7	0.1	-4	95*	0.2	76*
CC(O)C(NS(=O)(=O)c1ccc(Cl)cc1)C(=O)OCC(=O)N1CCN(c2ccccc2)CC1 (stereo unspecified)	-4	/	5	/	/	/
O=C1C(c2ccc(F)cc2)N(Cc2ccc3c(c2)OCO3)C(=O)CN1C1CCCCCC1 (stereo unspecified)	-3	0.4	9	56*	0.6	36
CCNc1c(N)c(=O)oc2ccccc12	0	1.1	-9	-5	1	-3
Cc1ccc(C(c2nnnn2CC2CCCO2)N2CCN(c3cccc(C)c3C)CC2)cc1 (stereo unspecified)	56	0.3	11	70*	0.6	40
